Reference: PubChem BioAssay AID485367 (National Center for Advancing Translational Sciences (NCATS), 2010)
In all, about 330,000 compounds went through this assay and about 560 (0.17%) were called active. Inconclusive results (about 1%) are left out. Many of the other results were omitted from the sample, so actives are more common in it than they were. Unmarked numbers belong to inactive results. Calls come from the whole dose curve; as a rule, active = well fitted inhibition curve with a large enough effect; inconclusive = small, poorly fitted or top-dose-only effect, or effect the other way; inactive = flat fitted curve, though single readings scatter.

Each molecule was assayed against ATP-dependent 6-phosphofructokinase (Trypanosoma brucei brucei) (UniProt O15648) (assay: qHTS Assay to Find Inhibitors of T. brucei phosphofructokinase). Details: T. brucei PFK, ADP-Glo luminescence; series mostly up to 57.5 µM; activity, negative = inhibition: at the top concentration.
ATP-dependent 6-phosphofructokinase (Trypanosoma brucei brucei), sequence (O15648 whole entry, looked up): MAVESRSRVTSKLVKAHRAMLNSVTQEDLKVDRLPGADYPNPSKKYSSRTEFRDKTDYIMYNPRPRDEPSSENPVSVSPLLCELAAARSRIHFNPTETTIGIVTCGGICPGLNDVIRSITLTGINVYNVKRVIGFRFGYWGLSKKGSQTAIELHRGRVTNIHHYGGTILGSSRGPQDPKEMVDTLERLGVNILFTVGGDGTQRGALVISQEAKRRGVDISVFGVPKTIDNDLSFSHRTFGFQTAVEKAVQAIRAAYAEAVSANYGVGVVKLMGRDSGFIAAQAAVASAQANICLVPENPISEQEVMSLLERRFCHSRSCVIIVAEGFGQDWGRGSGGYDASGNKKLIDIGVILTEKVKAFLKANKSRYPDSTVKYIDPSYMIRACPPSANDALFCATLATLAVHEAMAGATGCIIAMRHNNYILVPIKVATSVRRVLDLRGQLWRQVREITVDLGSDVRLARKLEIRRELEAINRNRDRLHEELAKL
Excerpt: NIH Molecular Libraries Probe Production Network [MLPCN] NIH Chemical Genomics Center [NCGC] Grant: 1 R03 MH092153-01 PI Name: Malcolm Walkinshaw, University of Edinburgh NCGC Assay Overview: Various species of the protozoan family Trypanosomatidae are responsible for a range of serious human diseases in tropical and subtropical areas of the world. […] Many of the disorders caused by trypanosomatids are fatal if left untreated, but most currently used drugs are inefficient and toxic. […] Oxidative metabolism involving the mitochondrial tricarboxylic acid cycle and oxidative phosphorylation are repressed in these parasites, and recent RNA interference (RNAi) experiments have shown that even partial depletion of certain individual glycolytic enzymes can lead to the death of cultured parasites. One such glycolytic enzyme, phosphofructokinase (PFK), catalyzes the formation of fructose-1,6-bisphosphate (F1,6BP) and ADP from fructose-6-phosphate (F6P) and ATP, and in many metabolic circumstances makes an important contribution to the control of flux through the glycolytic pathway. As a specific glycolytic target, PFK is particularly attractive as it catalyzes the first irreversible step in glycolysis, and structural and kinetic studies have shown very substantial and essential differences from corresponding host enzymes, allowing for the discovery of parasite-selective inhibitors. The goal of this screen is to find small-molecule inhibitors of T. brucei PFK using a biochemical assay that measures PFK activity as a function of ADP production. A luminescence-based assay for T. brucei PFK activity has been developed which uses luciferase to detect production of ADP. Traditional luciferase-based nucleotide detection reagents rely on ATP production as a direct substrate for the luciferase reaction; however, PFK catalyzes the transfer of a phosphate from ATP to F6P, resulting in the net depletion of ATP. To directly measure the ADP product of the PFK reaction, we used the ADP-Glo detection kit (Promega), which utilizes two separate reactions to 1) deplete all remaining uncatalyzed ATP and 2) convert all remaining ADP to ATP, which is then detected through a traditional luciferase-coupled reaction. Compounds were screened as a concentration-titration series that ranged from 57 uM to 0.7 nM.
NCGC Assay Protocol Summary: NCGC Assay Protocol Summary: Substrate buffer was dispensed into white, solid 1536-well plates at 3uL/well in 0.1M triethanolamine (TEA) buffer, pH 8.0, containing final concentrations of 5 mM MgCl2, 0.01% Tween20, 0.5 mM fructose-6-phosphate (F6P) and 0.1mM ATP. Then, 23 nL of compounds or DMSO were delivered to each well using a pin tool. One uL T. brucei PFK (0.1M TEA, 0.01% Tween20, 0.1% bovine serum albumin (BSA) and 1.25nM PFK, final concentrations) was then dispensed, and plates were incubated at room temperature for 45 min. The luminescent detection reagent, ADP-Glo (Promega), was then added in two steps: the first reagent, ADP-Glo (which converts remaining uncatalyzed ATP), was added at 2.5uL/well and incubated for ten minutes at room temperature, and the second component, Kinase Detection reagent (which converts ADP to ATP as a substrate for luciferase-based luminescence), was added immediately after at 5uL/well, followed by one final ten minute room temperature incubation. The plates were measured on a ViewLux plate reader for luminescent signal using a clear filter with a one second exposure. The %Activity was determined from the corrected luminescence values. As no specific T. brucei PFK inhibitors have been identified in the literature, 1x (1.25nM) and 0x PFK enzyme controls (untreated) were included to normalize %Activity of identified inhibitors; 0x enzyme values corresponded to 100%Activity (full inhibition), while 1x PFK enzyme values were used to normalize 0%Activity (no inhibition). Concentration-response curves were fitted to the signals arising from the resulting luminescence. […]
Note: nearly all actives have a fitted effect of over 60% in size.
Potency is the fitted concentration of half-maximal effect.

| Structure (SMILES) | activity, negative = inhibition | Potency |
| --- | --- | --- |
| COc1cccc(CNC(=O)C2CC(=O)N(C3CCCCCCC3)C2)c1 (stereo unspecified) | 1.34% | – |
| Cc1c(C)c2ccc(OCC(=O)N3CCC(C(=O)O)CC3)c(C)c2oc1=O | -0.415% | – |
| CC(C)(C)NC(=O)NC(=O)COC(=O)Cc1c(F)cccc1Cl | -0.983% | – |
| CN[C@H](C(=O)NC[C@H]1O[C@@H](n2cnc3c(N)ncnc32)[C@H](O)[C@@H]1O)[C@@H](C)OCc1ccccc1 | -2.64% | – |
| O=C(NC1CCN(Cc2ccccc2)CC1)c1cc(Br)c(Br)[nH]1 | -0.675% | – |
| Cc1cccn2c(CN(C)C3CCCc4ccccc43)c(C(=O)N3CCOCC3)nc12 (stereo unspecified) | 0.624% | – |
| C=CCn1c(C23CC4CC(CC(C4)C2)C3)n[nH]c1=S | -0.991% | – |
| Cc1nn(Cc2ccc(Cl)c(Cl)c2)c(C)c1NC(=O)c1cc(C2CC2)on1 | – | 9.53 µM (active) |
| CCOc1cccc(/C=N/N2C(=O)CSC2=S)c1O | – | 7.57 µM (active) |
| CCOC(=O)C1C(=O)C=C(c2ccc(OC)cc2)CC1c1ccco1 (stereo unspecified) | 1.24% | – |
| COc1ccc(/C=C/C(=O)c2ccc(NS(=O)(=O)c3ccc(C)cc3)cc2)cc1O | 9.84% | – |
| CCN(CC)CCn1cnc2c1c(=O)n(CCOC(=O)c1cc(OC)c(OC)c(OC)c1)c(=O)n2C | 0.629% | – |
| Cc1ccc(CN(C)Cc2cc(=O)oc3cc(C)c(Cl)cc23)cc1 | 0.644% | – |
| C=Cn1cc[n+](CC(=O)c2ccc(OC)c(OC)c2)c1 | 8.02% | – |
| Cn1c2cc(B(O)O)sc2c2cnn(Cc3ccccc3F)c(=O)c21 | -19.7% | – |
| OC(CNCC1CCCO1)Cn1c2ccc(Br)cc2c2cc(Br)ccc21 (stereo unspecified) | -2.71% | – |
| O=C(NCc1ccccn1)c1ccc2nc(-c3ccco3)c(-c3ccco3)nc2c1 | – | 2.13 µM (active) |
| O=C(CSc1nc2ccccc2c(=O)[nH]1)Nc1nc(-c2ccc(Br)cc2)cs1 | – | 2.69 µM (active) |
| CC(=O)c1nnn(-c2ccc(Cl)cc2C#N)c1C | -1.18% | – |
| Cc1ccc(S(=O)(=O)N2CCCCC2)cc1NC(=O)[C@@H]1CCCN1C(=O)c1cccs1 | -2.04% | – |
| COc1cccc(CNC(=O)CCC2CCCN(C(=O)c3ccc(F)c(Cl)c3)C2)c1 (stereo unspecified) | -20.6% | – |
| COC(=O)COc1ccc2c(c1C)O/C(=C\c1ccco1)C2=O | -12.5% | – |
| O=C1CCN(Cc2ccccc2)CCN1[C@H](CSc1ccccc1)c1ccccc1 | 0.129% | – |
| O=C(CCn1nnc2ccccc21)OCC(=O)c1ccc([N+](=O)[O-])cc1 | -4.04% | – |
| CCOC(=O)c1cnc(SC)nc1Sc1ccc(Cl)cc1Cl | -2.53% | – |
| Cc1nc(SCc2ccc(F)cc2)c([N+](=O)[O-])[nH]1 | 1.96% | – |

| Structure (SMILES) | activity, negative = inhibition | Potency |
| --- | --- | --- |
| Cc1ccc(-n2c(N)c(C(=O)N3CCOCC3)sc2=S)c(C)c1 | -2.32% | – |
| COc1ccc(Cl)cc1NC(=O)NC(C)C(C)(C)C (stereo unspecified) | 0.905% | – |
| CN(CC(=O)Nc1ccc(F)c(F)c1F)C(=O)C1CC(=O)N(C2CCCC2)C1 (stereo unspecified) | 2.52% | – |
| Cc1ccc(-c2nn(-c3ccccc3)cc2/C=C2\SC(=S)N(CCCCCC(=O)O)C2=O)o1 | – | 4.78 µM (active) |
| CCOC(=O)c1c(CNCc2ccccc2F)c2sc(C)cc2n1C | -0.233% | – |
| Cc1c(CCO)c(=O)n(-c2ccccc2)n1S(=O)(=O)c1ccc(F)cc1 | 2% | – |
| Cc1c(CC(=O)N2CCN(C(=O)C3COc4ccccc4O3)CC2)c(=O)oc2c(O)c(O)ccc12 (stereo unspecified) | – | 4.78 µM (active) |
| CCCc1nn(C)c2c(=O)[nH]c(-c3cc(S(N)(=O)=O)ccc3OCC)nc12 | 7.25% | – |
| Cc1ccccc1NC(=O)Cc1nc(COC(=O)c2cccnc2Cl)cs1 | 0.473% | – |
| Cc1cccc(NS(=O)(=O)c2ccc(-c3cnc(C4CC4)o3)cc2)c1 | -6.58% | – |
| CC(C)=CC(=O)Nc1nnc(-c2ccc(F)cc2)s1 | -10% | – |
| Cc1ccc2c(=O)cc(C(=O)NCCc3ccc(S(N)(=O)=O)cc3)oc2c1C | 1.41% | – |
| Cc1ccc2c(c1)N(S(=O)(=O)c1cc(-c3cc(C)no3)ccc1C)CCO2 | -4.63% | – |
| Cc1cccc(NC(=S)NC23CN4CN(CN(C4)C2)C3)c1 | -1.16% | – |
| Cc1ccc(/C=C2/SC(=S)N(CCC(=O)NCCCN3CCOCC3)C2=O)cc1 | 2.57% | – |
| COCCNC(=O)COc1ccc(N(C)S(=O)(=O)c2ccc3ccccc3c2)cc1 | 1.54% | – |
| O=C(c1ccccn1)c1ncc(C(F)(F)F)cc1Cl | -1.9% | – |
| CCOc1ccc(NC(=O)c2ccc(CSc3nnnn3C)cc2)cc1 | -15.6% | – |
| COc1ccc(-c2nc3c(s2)CCc2onc(-c4ccc(OC)cc4)c2-3)cc1 | -0.904% | – |
| Cc1cccc(NC(=S)Nc2ccc3cn[nH]c3c2)c1 | 3.21% | – |
| O=C(CN(CC1CCCO1)C(=O)CNS(=O)(=O)c1ccc(F)cc1)NCc1ccco1 (stereo unspecified) | -5.87% | – |
| CCOc1ccc(Oc2nc(C)cc(OC)n2)nn1 | -6.66% | – |
| CC(C)c1ccc(NC(=O)Cn2ncc3ccccc32)cc1 | 2.07% | – |
| Cc1cccc(-n2c(N)c(C(=O)N3CCN(C)CC3)sc2=S)c1 | – | 12 µM (active) |
| COc1ccccc1NS(=O)(=O)N(C)C | 0.142% | – |
